Hits are enriched below; roughly 4.6% of the tested compounds scored in any of these assays.
DAX1 inh-1 – DAX1 (NR0B1) inhibitors on StAR promoter, primary screen, cell-based, luminescence, SF-1 (NR5A1), full-length DAX-1; HEK293T StAR-luciferase reporter, SF-1/DAX-1 repression relief; inhibition, % at 6.8 µM; 370,000 tested, 1.1% active;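 active means inhibition above the mean over all tested compounds plus 3 SD, cut at about 3.6% in these data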;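 further: 0% = DAX-1 cells with DMSO and 100% = cells lacking DAX-1 with DMSO; higher inhibition means more luminescence from relief of DAX-1 repression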
DAX1 inh-2 – DAX1 (NR0B1) inhibitors, primary screen, cell-based, HEK293, Gal4-DAX1, luciferase luminescence | Nuclear receptor subfamily 0 group B member 1 (Homo sapiens), P51843 | 340,000 tested, 0.99% active | HEK293 Gal4-DAX1 luciferase reporter | inhibition, % at 6.75 µM;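 active means inhibition above the mean over all tested compounds plus 3 SD, cut at about 4.2% in these data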;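 further: 0% = DAX1-transfected cells with DMSO and 100% = empty-vector control cells with DMSO; inhibition shows as a rise in luminescence from relieved DAX1 repression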
Wee1 degr inh – Wee1 degradation inhibitors, primary screen, cell-based, HeLa, Wee1K328M-luciferase, luminescence. Wee1-like protein kinase (Homo sapiens), P30291. HeLa Luc-Wee1K328M stability; 100% = proteasome inhibitor MG132 effect. reporter increase, % at 5 µM. 220,000 tested, 1.2% active. AID 1321, 2008;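 active means activation above the mean of all tested compounds plus 3 SD, set per screening run, cut at about 8.8% in these data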;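 further: cells exposed to compound for 20 h before luminescence read; 0% = DMSO alone and 100% = MG132 at 30 µM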
Target sequence (P30291 whole entry K328M): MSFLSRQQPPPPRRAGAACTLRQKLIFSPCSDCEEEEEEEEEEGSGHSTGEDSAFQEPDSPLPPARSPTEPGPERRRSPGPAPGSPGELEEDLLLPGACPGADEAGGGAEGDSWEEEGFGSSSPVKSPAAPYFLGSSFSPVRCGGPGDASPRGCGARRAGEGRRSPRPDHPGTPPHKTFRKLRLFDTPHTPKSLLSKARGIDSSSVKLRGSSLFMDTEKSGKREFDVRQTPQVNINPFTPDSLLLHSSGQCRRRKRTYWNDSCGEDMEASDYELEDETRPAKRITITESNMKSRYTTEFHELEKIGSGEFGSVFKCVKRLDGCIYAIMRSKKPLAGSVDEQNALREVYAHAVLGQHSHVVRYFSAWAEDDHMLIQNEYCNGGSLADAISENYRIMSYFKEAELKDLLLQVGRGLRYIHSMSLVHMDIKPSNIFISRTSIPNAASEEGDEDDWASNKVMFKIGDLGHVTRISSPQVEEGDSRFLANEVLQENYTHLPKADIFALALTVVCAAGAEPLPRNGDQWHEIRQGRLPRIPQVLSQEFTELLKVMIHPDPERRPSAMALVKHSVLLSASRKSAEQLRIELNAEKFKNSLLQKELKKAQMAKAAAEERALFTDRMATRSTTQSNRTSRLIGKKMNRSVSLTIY
ssDAF-12 act – S. stercoralis DAF-12 nuclear receptor activators, primary screen, cell-based, luminescence, HEK293, GRIP1 co-expression, lit1-tk-luc | Nuclear hormone receptor DAF-12 (Strongyloides stercoralis) | HEK293 ssDAF-12/GRIP1 lit1-tk-luc reporter; % of 3 µM dafachronic acid response | activation, % at 6.8 µM | 370,000 tested, 1% active | AID 652126, 2013;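 active means activation above the mean over all tested compounds plus 3 SD, cut at about 0.9% in these data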;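 further: 0% = DMSO-only wells and 100% = 3 µM delta7-dafachronic acid wells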
hcDAF-12 act – H. contortus DAF-12 nuclear receptor activators, primary screen, cell-based, luminescence, HEK293, lit1-tk-luc reporter. HEK293 hcDAF-12 lit1-tk-luc reporter; 0% DMSO, 100% Δ7-dafachronic acid. 370,000 tested, 1.4% active. AID 652067, 2013. activation, % at 6.8 µM;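 active means activation above the mean of all tested compounds plus 3 SD, cut at about 5.5% in these data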;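 further: 100% = response to 3 µM Δ7-dafachronic acid high control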
hgDAF12 agonist – H. glycines DAF-12 receptor agonists, primary screen, cell-based, luminescence, HEK293, GAL4 fusion, UAS-luciferase. 370,000 tested, 1.8% active. HEK293 GAL4-hgDAF12 UAS-luciferase reporter, agonist luminescence; normalized to butyrate control. activation, % at 6.8 µM. Nuclear hormone receptor DAF-12 (Heterodera glycines), GAL4 fusion;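 active means activation above a cutoff set at the mean of all screened compounds plus 3 SD, cut at about 10% in these data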;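 further: 0% = DMSO wells and 100% = sodium butyrate wells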
Active calls of the source: *.

Screening Cc1ccc(-c2noc(CSc3ccccc3)n2)cc1 returned DAX1 inh-1 3.9*, DAX1 inh-2 0, Wee1 degr inh 0, ssDAF-12 act 0, hcDAF-12 act 3 and hgDAF12 agonist 12*.
`COc1cccc(/C(O)=C/c2nc3ccc(C(=O)NCCc4cccc(C)c4)cc3[nH]c2=O)c1` gave DAX1 inh-1 1, DAX1 inh-2 0, Wee1 degr inh -2, ssDAF-12 act 1.1*, hcDAF-12 act 1 and hgDAF12 agonist 3.
Screening C=CCn1c(SCC(=O)c2[nH]c(C)c(C(=O)OCC)c2C)nc2scc(-c3ccc(OC)c(OC)c3)c2c1=O returned DAX1 inh-1 1, DAX1 inh-2 1, Wee1 degr inh 9.4*, ssDAF-12 act -1, hcDAF-12 act 4 and hgDAF12 agonist 0.
`Cc1nn(C)cc1C(=O)Nc1ccc2c(c1)OCCO2` gave DAX1 inh-1 0, DAX1 inh-2 1, ssDAF-12 act -1, hcDAF-12 act 0 and hgDAF12 agonist 1.
For COc1ccc(Cn2ccc3ccc(-c4ccc5ccn(Cc6ccc(F)cc6)c5c4)cc32)cc1 the results were DAX1 inh-1 -1, ssDAF-12 act -1, hcDAF-12 act 4 and hgDAF12 agonist 2.
For Cc1ccc(NC(=O)CN2C(=O)NC(Cc3ccccc3)C2=O)cc1Cl (centres undefined) the results were DAX1 inh-1 2, DAX1 inh-2 1, ssDAF-12 act -2, hcDAF-12 act -1 and hgDAF12 agonist -1.
For COc1ccc(Nc2oc(-c3ccc(Cl)cc3)nc2C#N)cc1 the results were DAX1 inh-1 0, DAX1 inh-2 1, Wee1 degr inh 2, ssDAF-12 act 0, hcDAF-12 act 3 and hgDAF12 agonist 11*.
`CN(C)C(=O)c1ccc(NC(=O)CSc2nnc(-c3cccs3)n2N)cc1` gave DAX1 inh-1 0, DAX1 inh-2 0, ssDAF-12 act 0, hcDAF-12 act -1 and hgDAF12 agonist -2.
For COc1ccc(OC)c(NC(=O)Nc2ccc3[nH]ccc3c2)c1 the results were DAX1 inh-1 1, ssDAF-12 act -1, hcDAF-12 act 1 and hgDAF12 agonist 0.
CC(C)Oc1cccc(C2NC(=O)c3ccccc3O2)c1 (centres undefined) was read as DAX1 inh-1 0, DAX1 inh-2 4.7*, ssDAF-12 act -1, hcDAF-12 act 2 and hgDAF12 agonist 2.
`Cc1nc2ccccn2c1/C(O)=C1\C(=O)C(=O)N(CCN(C)C)C1c1ccco1` (centres undefined) gave DAX1 inh-1 0, DAX1 inh-2 5.2*, Wee1 degr inh -1, ssDAF-12 act -1, hcDAF-12 act 2 and hgDAF12 agonist 2.
For NS(=O)(=O)c1ccc(CNC(=O)Cc2ccccc2[N+](=O)[O-])cc1 the results were DAX1 inh-1 0, DAX1 inh-2 1, ssDAF-12 act 0, hcDAF-12 act 5.6* and hgDAF12 agonist 4.
`O=C(Nc1cnc2sccn2c1=O)c1ccccc1Cl` gave DAX1 inh-1 3.9*, DAX1 inh-2 0, Wee1 degr inh -1, ssDAF-12 act -1, hcDAF-12 act 3 and hgDAF12 agonist 9.
COC(=O)[C@]12C[C@H](CC(=O)NCC3CCCCC3)C(=O)N(Cc3cccc4ccccc34)C1=C[C@H](COCc1ccccc1)O[C@@H]2C was read as DAX1 inh-1 1, ssDAF-12 act 0, hcDAF-12 act -1 and hgDAF12 agonist 3.
CC(C)N(CCNC(=O)c1ccc(OCC2CCCO2)cc1)C(C)C (centres undefined) was read as DAX1 inh-1 1, DAX1 inh-2 2, ssDAF-12 act -1, hcDAF-12 act -2 and hgDAF12 agonist -2.
`COc1ccc(NC(=O)Cc2cccs2)c(OC)c1` gave DAX1 inh-1 1, DAX1 inh-2 -1, Wee1 degr inh 0, ssDAF-12 act 0, hcDAF-12 act 1 and hgDAF12 agonist 10*.
`COc1ccccc1C(O)c1ncc(-c2cccc(C(F)(F)F)c2)[nH]1` (centres undefined) gave DAX1 inh-1 0, ssDAF-12 act -2, hcDAF-12 act -1 and hgDAF12 agonist -1.
`Cc1noc(C)c1C(=O)NC(Cc1c[nH]c2ccccc12)C(=O)O` (centres undefined) gave DAX1 inh-1 -1, DAX1 inh-2 1, ssDAF-12 act 1.2*, hcDAF-12 act 3 and hgDAF12 agonist -1.
For O=c1[nH]c(N/N=C/c2ccccc2)nc2ccccc12 the results were DAX1 inh-1 4, DAX1 inh-2 0, Wee1 degr inh 10*, ssDAF-12 act 0, hcDAF-12 act 3 and hgDAF12 agonist 7.
For Cc1c(Br)cccc1NC(=O)c1sccc1-n1cccc1 the results were DAX1 inh-1 -1, DAX1 inh-2 -1, Wee1 degr inh -1, ssDAF-12 act -1, hcDAF-12 act -1 and hgDAF12 agonist 0.
For CCOC(=O)c1sc(NC(=O)c2ccc3nc[nH]c3c2)nc1C the results were DAX1 inh-1 0, DAX1 inh-2 0, ssDAF-12 act 0, hcDAF-12 act 0 and hgDAF12 agonist 4.
For Cc1ccc(/C=N/Nc2nc(Cl)c(Cl)cc2Cl)s1 the results were DAX1 inh-1 1, DAX1 inh-2 4.3*, Wee1 degr inh 3, ssDAF-12 act 0.9*, hcDAF-12 act 5 and hgDAF12 agonist 5.
`Cc1ccc(C(=O)Cn2nnc3ccccc32)cc1[N+](=O)[O-]` gave DAX1 inh-1 1, DAX1 inh-2 6.0*, Wee1 degr inh -1, ssDAF-12 act 0, hcDAF-12 act 1 and hgDAF12 agonist 0.
`CCCCC(=O)NC(=S)Nc1cc([N+](=O)[O-])ccc1OC` gave DAX1 inh-1 -1, DAX1 inh-2 0, Wee1 degr inh 6, ssDAF-12 act -1, hcDAF-12 act -2 and hgDAF12 agonist 0.
`COc1ccc(CNC(=O)COc2cc3c(c4oc(=O)cc(C)c24)CCC(C)(C)O3)c(OC)c1` gave DAX1 inh-1 -3, ssDAF-12 act -1, hcDAF-12 act -5 and hgDAF12 agonist -5.

Compound activity deposited in PubChem by The Scripps Research Institute Molecular Screening Center.
